Dicer processing – inhibitors of Dicer pre-microRNA processing, primary screen, biochemical, cat-ELCCA, chemiluminescence. cat-ELCCA pre-miR-21 Dicer processing; hits give high values. hit rate 6% among 47,000. z-score at 25 µM. AID 1347074, 2019; in the data active means z-score above about 3, passing the limit was not always enough;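 further: plate controls were vehicle for no effect and no enzyme for full effect; higher signal means more uncleaved substrate so more Dicer inhibition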
* hit, by the source's call. The entries come from a sample that favours hits as a whole.

Screening CSc1cccc(NC(=S)Nc2cc3c(c(N)c2C)C(C)(C)CC3(C)C)c1 returned Dicer processing 0.78.
Screening O=C(O)CSc1ccccc1C(=O)O returned Dicer processing -0.26.
Screening O=C1CSC2(C(=O)Nc3ccccc32)N1c1ccccc1 (stereo not given) returned Dicer processing -0.52.
`c1ccc2c(c1)nc1n2CN(CCCN2CCOCC2)CN1` gave Dicer processing 1.2.
O=C(CSc1nc2sc3c(c2c(=O)[nH]1)CCCC3)N1CCCCC1 was read as Dicer processing -0.27.
COc1cccc(CNC(=S)SCC(=O)C(C)(C)C)c1 was read as Dicer processing -0.47.
Screening Cc1ccc(S(=O)(=O)Nc2ccc(C)cc2NS(=O)(=O)c2cccc(C(F)(F)F)c2)cc1 returned Dicer processing 3.6.
Screening O=C1CC(c2ccccc2F)Cc2nc(N3CCN(c4ccccc4)CC3)ncc21 (stereo not given) returned Dicer processing -1.4.
O=C(c1cnn2c1NC(c1ccc(Br)cc1)CC2C(F)(F)F)N1CCCCC1 (stereo not given) was read as Dicer processing 3.3*.
`Cc1ccc(-n2nnnc2-c2cnn(-c3ccccc3)c2-c2ccccc2)cc1` gave Dicer processing 1.8.
`CNC(=O)Nc1nncnc1C(=O)O` gave Dicer processing -2.1.
Screening CCOc1cc(CN2CCN(CC3CC4C=CC3C4)CC2)ccc1OC (stereo not given) returned Dicer processing -0.53.
For CC(=O)c1cc2cc(Cl)cc(Cl)c2oc1=O the results were Dicer processing -0.41.
`COc1cc2c(cc1OC)C(C)N(C(=O)CCCC(=O)O)CC2` (stereo not given) gave Dicer processing 1.2.
For CCN(CC)c1ccc(Nc2nc(-c3sc(N)nc3C)cs2)cc1 the results were Dicer processing -0.11.
For CC(C)(Oc1ccc(C#N)cc1)C(=O)O the results were Dicer processing -1.1.
`CCc1ccc(S(=O)(=O)N(C(=O)c2cccnc2)c2ccc3oc(=O)sc3c2)cc1` gave Dicer processing 6.2*.
`COc1ccccc1NC(=O)Nc1ccccc1OC` gave Dicer processing 12.
`CC1(C)CC(=O)C=C(SCCS(=O)(=O)c2ccccc2)S1` gave Dicer processing 1.9.
`O=C1CSCC(=O)N1c1ccc(Cl)cn1` gave Dicer processing -3.1.
`Cc1cc(C)n2c(SC(CNS(=O)(=O)c3ccccc3)c3ccccc3)nnc2n1` (stereo not given) gave Dicer processing 2.2.
For O=C1c2ccccc2NC(c2ccccc2O)N1c1ccc(F)cc1 (stereo not given) the results were Dicer processing -0.68.
COc1ccc(-c2csc(Nc3ncccn3)n2)cc1OC was read as Dicer processing 0.07.
For CCOc1ccc(C(Nc2cc(C)ccn2)c2ccc3cccnc3c2O)cc1OC (stereo not given) the results were Dicer processing 5.2*.
`O=C(Oc1ccc2oc(=O)sc2c1)c1ccc(Br)cc1` gave Dicer processing -0.22.
Cc1cc2n(n1)C(c1ccc(O)cc1)Nc1c(C)cccc1-2 (stereo not given) was read as Dicer processing 4.8*.
For CC(=O)C(C)(C)OC(=O)NCCc1ccc(Cl)cc1 the results were Dicer processing 7.2*.
`COC(=O)c1scc(C)c1NC(=O)CC#N` gave Dicer processing -1.1.
Screening CCOC(=O)N1CCc2c(sc(NC(=O)CSc3nnc(-c4cccs4)n3CC)c2C#N)C1 returned Dicer processing 1.1.
Screening Nc1ccc(-c2nc3ccccc3s2)cc1 returned Dicer processing 2.9.
`c1ccc(-c2ccc(C3Nc4cccc5cccc(c45)N3)cc2)cc1` gave Dicer processing 3.2*.
Screening Cc1ccc(F)cc1NC(=O)Nc1cc(C(C)(C)C)nn1C returned Dicer processing 4*.
`Cc1cc(C)c2c(n1)sc1c(=O)n(Cc3ccc([N+](=O)[O-])cc3)cnc12` gave Dicer processing -0.27.
Screening Cc1cc(C)n(Cc2ccc(Cl)cc2)c(=O)c1C#N returned Dicer processing -0.9.
For Clc1ccc(-n2ncnc2-c2ccccc2)cc1 the results were Dicer processing -0.28.
`Cc1ccc(CN(C)CCc2ccccn2)cc1` gave Dicer processing 1.5.
CN(C)c1ccc(C=C2C(=O)N(c3ccccc3)C(=O)N(c3ccccc3)C2=O)cc1 was read as Dicer processing 1.6.
CC1(C)CC(=O)C2=C(C1)OC1CCCCC21 (stereo not given) was read as Dicer processing 3.4*.
Cc1[nH]c2ccccc2c1C1(O)C(=O)N(Cc2cccs2)c2ccccc21 (stereo not given) was read as Dicer processing -1.3.
`Nc1ncnc2c1nc(N/N=C/c1ccncc1)n2[C@H]1O[C@@H](CO)[C@H](O)[C@@H]1O` gave Dicer processing 0.89.
Cc1ccc(S(=O)(=O)NC2=NCN(CCc3ccccc3)CN2)cc1 was read as Dicer processing -1.2.
COc1cccc(/C=N/NC(=S)NCCc2ccccc2)c1OC was read as Dicer processing -1.4.
For CCOC(=O)C(=O)N1c2ccccc2Sc2ccccc21 the results were Dicer processing 9.8.
Screening Cc1ccc(/C(O)=C2/C(=O)C(=O)N(CCN3CCOCC3)C23C(=O)N(C)c2ccccc23)cc1F (stereo not given) returned Dicer processing 4.2*.
`Nc1nc(Sc2cc(-n3cccc3)c(Cl)cc2[N+](=O)[O-])n[nH]1` gave Dicer processing 2.4.
`Cc1ccc(-c2nc(NC(=O)CSc3nnc4ccccn34)ns2)cc1` gave Dicer processing 1.6.
Screening O=C(NCc1cccnc1)c1ccccc1C(=O)Nc1sc2ccccc2c1Cl returned Dicer processing 0.31.
CC(C)(C)n1nc(C2CC2)cc1NC(=O)c1ccccc1 was read as Dicer processing -0.49.
CCSc1sc(C(=O)OC)c2c1/C(=N/O)CC(C)(C)C2 was read as Dicer processing 2.5.
Screening CC1=C(C(=O)Nc2ccc(C)cn2)C(c2cccnc2)C2=C(CCCC2=O)N1 (stereo not given) returned Dicer processing 1.7.
For CCN(CC)C(=O)O/N=C(\N)c1cc(Br)c(OC)c(Br)c1 the results were Dicer processing -3.
`NCCCC(=O)N1c2ccccc2Sc2ccccc21` gave Dicer processing 5.5*.
CN(NC(=O)Nc1ccc(Cl)cc1)c1cnn(C)c(=O)c1Cl was read as Dicer processing -2.6.
Screening COc1ccc(C2NC(c3ccc(OC)cc3)C(C)C(=O)C2C)cc1 (stereo not given) returned Dicer processing -0.54.
For Cc1ccc(/C=c2\sc3nc(-c4ccccc4)c(-c4ccccc4)n3c2=O)o1 the results were Dicer processing 0.
Fc1cccc(NC(=S)NNc2ccccc2)c1 was read as Dicer processing 5.9*.
`Brc1ccc2c(c1)CN(Cc1ccccc1)CO2` gave Dicer processing 4.5*.
`CSC(=S)N(C)NC(=O)Nc1c(-c2c(Cl)cccc2Cl)noc1C` gave Dicer processing -0.93.
CC1C(c2ccccc2)OCCN1C(=O)CCC(=O)N1CCOC(c2ccccc2)C1C (stereo not given) was read as Dicer processing 5.6*.
Screening O=C(Nc1c(C(=O)c2ccc(F)cc2)oc2ccccc12)c1ccco1 returned Dicer processing -0.64.
Screening COc1ccc(-c2nc3c4c5c(sc4ncn3n2)CCCCC5)cc1OC returned Dicer processing 1.1.
